Screen size: about 48,000 compounds; about 13,000 (27%) showed an effect of 50% or more. Some of the results follow.
system: Wolbachia pipientis; experiment: Anti-Wolbachia Cell-Based Screen; format: functional; design: scale not given: in the data most compounds retested in dose-response had high values; conditions: 5 µM

Row | Structure (SMILES) | Percent Effect [%]
1 | Cl.Cl.O=C(NC[C@H]1OC[C@@H](NC2CCNCC2)[C@@H]1O)C1CCCC1 | -10.79
2 | CO[C@H]1C[C@@H](O)C12CCN(CCOc1ccc(Cl)cc1)CC2 | 86.28
3 | CCOCC1CN(Cc2cccnc2OC)Cc2cnn(C)c21.O=C(O)C(F)(F)F.O=C(O)C(F)(F)F.O=C(O)C(F)(F)F (stereo unspecified) | 2.379
4 | C=Cc1ccc(C(=O)N2CCCC(Nc3ccccc3)C2)cc1 (stereo unspecified) | -22.58
5 | CC(C)NC(=O)N1CCc2ncnc(-c3ccncc3)c2CC1.O=C(O)C(F)(F)F | 129.4
6 | Cl.Cl.Cl.OC(CN1CCN(Cc2cccnc2)CC1)c1cccs1 (stereo unspecified) | -1.04
7 | Cc1noc(CCCC(=O)Nc2cc(C(F)(F)F)c[nH]c2=O)n1 | 11.68
8 | Cc1ccccc1CN1CCCN(CCN2CCOC2=O)CC1 | 6.019
9 | O=C(c1cn(CC(=O)N2CCCC2)c2ccccc12)C1CC1 | -23.59
10 | O=C(O)c1cc(-c2ccn(CC3CC3)n2)n2ccccc12 | 0.5352
11 | CN(C)S(=O)(=O)N1CC[C@]2(C[C@@H](OCC3CC3)CO2)C1 | 9.447
12 | CC(=O)N1CCCN(C(=O)NCCc2ccc(Cl)s2)CC1 | 4.085
13 | Cc1cc(F)ccc1C(=O)N1C[C@@H]2COC[C@]2(COCC2CC2)C1 | 3.024
14 | COc1cccc(CN2CCCCCC2c2sccc2C)c1O (stereo unspecified) | 115
15 | Cc1nc(-c2cccc(C(=O)N(C)CC(C)O)c2)cs1 (stereo unspecified) | -6.133
16 | O=C(c1ccnnc1)N1CCc2ncnc(C3CCOC3)c2CC1 (stereo unspecified) | -19.12
17 | CCc1nc(CN2CCCC(NCc3cc(C)no3)C2)no1 (stereo unspecified) | 2.816
18 | CN(C)C1CC2(CCN(C(=O)c3csnn3)CC2)c2ccccc21.O=C(O)C(F)(F)F (stereo unspecified) | -2.029
19 | Cc1cc(C2CCCN(C(=O)c3ccc(C)[nH]c3=O)C2)n[nH]1 (stereo unspecified) | 8.066

Row | Structure (SMILES) | Percent Effect [%]
20 | CCOC(C(=O)N1CCn2c(nnc2C(C)C)C1)c1ccccc1 (stereo unspecified) | -0.6295
21 | CCc1noc(CN(Cc2ccc3c(c2)OCO3)C2CCCC2)n1 | 130.5
22 | COC[C@@]12CCO[C@@H]1CCN(Cc1ccccc1F)C2.O=C(O)C(F)(F)F | -5.713
23 | Cc1cc(C(=O)NCC2SCCc3ccccc32)no1 (stereo unspecified) | 0.5755
24 | COc1ccc(C2=C(C)C(N3CCc4ccccc43)=NS2(=O)=O)cc1 | 41.03
25 | Cc1csc(-c2ccc(NC(=O)N3CCOCC3)cc2)n1 | 9.555
26 | Cc1ocnc1C(=O)N(C)[C@@H]1CC[C@@H](Oc2ccccc2)[C@@H]1O | 100.2
27 | CCC(=O)NCC(=O)N(C)C(c1ccc(Cl)cc1)c1cccnc1 (stereo unspecified) | 138.5
28 | CS(=O)(=O)c1nnc(NC(=O)CCc2ccc(Cl)s2)[nH]1 | -11.44
29 | CN1CCCN(C(=O)c2cccn2-c2ccc3c(c2)OCCO3)CC1 | 88.31
30 | CC(C)CN1C[C@@H]2CN(C(=O)c3cccn3C)C[C@@H]2C1=O | -8.322
31 | CCOCC(O)CN1CCN(C(=O)CC(C)C)CC1 (stereo unspecified) | -1.349
32 | CN1CCOC(CNCc2cccc(OC(F)(F)F)c2)C1 (stereo unspecified) | 76.13
33 | Cc1ccc(-c2nc(CN3CCN(S(=O)(=O)N(C)C)CC3)cs2)o1 | 2.093
34 | COCCn1cncc1Cn1cccc(C(F)(F)F)c1=O | -5.803
35 | Cc1ncsc1CN1C[C@@H](OCC2CC2)[C@H]2OCCC[C@H]21 | -10.25
36 | CC(C)(C)OC(=O)N1CCN(c2cccnc2)CC1C(=O)O (stereo unspecified) | 114.7
37 | COCCN(Cc1cccc(O)c1)Cc1ccccc1F | 0.04507
38 | COc1ccc(-c2csc(-c3cccc(C(=O)O)c3)n2)cc1OC | -12.11

Row | Structure (SMILES) | Percent Effect [%]
39 | CN(Cc1cc[nH]n1)C(=O)C1CC(=O)N(Cc2ccncc2)C1 (stereo unspecified) | 23.6
40 | CCS(=O)(=O)N1CCC(c2nnc(CN3CCCCCC3)n2C)CC1 | -3.352
41 | Cc1ccc(NC(=O)C2=CN=S=N2)cc1 | -3.511
42 | CC(c1cccc(O)c1)N(C)S(=O)(=O)c1cccnc1 (stereo unspecified) | -4.431
43 | Cc1ccc2oc(=O)n(CCC(=O)N3CCN(C)C(=O)C3)c2c1 | 7.292
44 | CCc1noc(CN(C)C(=O)c2ccnc(OC3CCC3)c2)n1 | -5.488
45 | CSCCN(C)C(=O)C1(c2ccc(F)cc2F)CCOCC1 | -17.49
46 | CC(=O)N1CCN(C(=O)CCc2cc(Br)cs2)CC1 | -5.733
47 | CCOc1cc([C@@H]2N[C@H](c3nccs3)Cc3ccsc32)ccc1OC | 100.4
48 | CN1CCC2(CCN(Cc3nccs3)CC2)C1=O.O=C(O)C(F)(F)F | 4.782
49 | CC(C)Oc1cccc(CNC(=O)NC(C)(C(=O)O)c2ccco2)c1 (stereo unspecified) | 1.863
50 | O=C(NCc1cc2ccccc2s1)c1cc(CN2CCCC(O)C2)on1 (stereo unspecified) | 4.701
51 | Cc1cc(C(=O)NCc2ccccc2CN(C)Cc2ccco2)on1 | 21.5
52 | CN1C(=O)C[C@@H]2[C@@H]1CCN2C(=O)c1ccc[nH]1 | -0.2597
53 | Cc1cnccc1CN(C)C(=O)c1cccc(CCC(C)(C)O)c1 | 0.1694
54 | Clc1ccc(CN(CCN2CCOCC2)Cc2cccnc2)c(Cl)c1 | 143.8
55 | CCOCC(=O)N1C[C@H]2CCC[C@@]2(COC)C1 | 105.6
56 | Cc1cc(NC(=O)N2CCN(C)CC2C)n(C(C)(C)C)n1 (stereo unspecified) | -1.035

— ChEMBL document CHEMBL3988442, “University of Dundee, Small-Polar-MMV Screening Library” (2021)
